Measurements: PMC4552634, “A New Set of Chemical Starting Points with Plasmodium falciparum Transmission-Blocking Potential for Antimalarial Drug Discovery” (PLoS ONE, 2015)
The whole screen tested about 13,000 compounds, of which about 3,200 (25%) showed an effect of 50% or more. The list shows a part of the results.

The molecules below were run on P. falciparum stage V gametocytes. Details: 48 h, 5 µM; inhibitor.
Parameters: BacTiter-Glo ATP luminescence viability of purified stage V gametocytes in 384-well plates, per cent inhibition versus DMSO

Structure (SMILES) | % Inhibition [%]
CN(C(=O)/C=C/c1cc(C(F)(F)F)ccc1F)C1CCN(CCCCCNC(=O)/C=C/c2ccc(Cl)c(Cl)c2)CC1 [TCMDC-139991] | -46.39
CN1CCC(N2CCC(Oc3cccc(C(=O)NCCCC4CCCC4)c3)CC2)CC1 [TCMDC-124677] | 58.06
c1ccc2[nH]c(-c3ccc(-c4ccc(CN5CCCCC5)cc4)cc3)nc2c1 [TCMDC-133906] | 32.64
COc1ccc(NC(=O)CCNc2cc(C)nc(NCCc3ccc(F)cc3)n2)cc1 [TCMDC-134864] | 55.47
c1cc2[nH]c(CCc3nc4cc(C5=NC6CCCCC6N5)ccc4[nH]3)nc2cc1C1=NC2CCCCC2N1 (stereo not drawn) [TCMDC-137238] | -12.99
O=C(/C=C/c1ccc(Cl)cc1Cl)NCCCCCN1CCC(c2c[nH]c3ccccc23)CC1 [TCMDC-139696] | 89.84
CCc1ccc(CN2CCC(CNC(=O)c3cc(-c4cccc(F)c4)cs3)C2)cc1 (stereo not drawn) [TCMDC-134432] | 99.62
Cc1ccc2nc(C)cc(N/N=C/c3ccc([N+](=O)[O-])o3)c2c1 [TCMDC-142035] | 56.06
CCOc1cc(OCC)c2ccccc2c1CNCCCCCCNCc1c(OCC)cc(OCC)c2ccccc12 [TCMDC-137982] | 121.9
Cc1ccccc1-c1nc2c(CN3CCC(O)(c4ccccc4)CC3)c(O)ccc2[nH]1 [TCMDC-136533] | 40.24
O=C(NCCc1ccccc1)N(Cc1ccc(-c2cccc(CN3CCNCC3)c2)cc1)C1CCN(Cc2ccccc2)CC1 [TCMDC-139635] | 105.4
COc1ccc2c(c1)Sc1ccccc1C(N1CCN(CCO)CC1)C2 (centres unmarked) [TCMDC-139028] | -3.41
O=C(NCc1ccco1)c1ccc(CN2CCN(C(c3ccccc3)c3ccccc3)CC2)cc1 [TCMDC-140763] | -11.73
CC(C)NCc1ccc(-c2cccc(NC(=O)c3cccc(C#N)c3)c2)cc1 [TCMDC-132649] | 48.87
O=C(/C=C/c1ccc(Cl)c(Cl)c1)NCCCCCN1CCCN(C(=O)Nc2cccc(F)c2)CC1 [TCMDC-135745] | -38.92
CSc1nc2nc(C)c(Cc3cccc(F)c3)c(C)n2n1 [TCMDC-123765] | 1.864
CCn1c(C)c(C)c2cc(C(=O)Nc3ccon3)ccc21 [TCMDC-124915] | 28.52
O=C(NC1CCN(c2ccnc3ccccc23)C1)c1ccc(OC(F)(F)F)cc1 (centres unmarked) [TCMDC-133582] | -7.681
Cn1c(C2CC3CCC(C2)N3CC2CCC(NC(=O)/C=C/c3ccc(Cl)c(Cl)c3)CC2)nc2ccccc21 (stereo not drawn) [TCMDC-140342] | -2.342
N#Cc1cccc(Nc2ncc3c(-c4cccc(NC(=O)Cc5cccc(Cl)c5)c4)c[nH]c3n2)c1 [TCMDC-134682] | 19.68
CC[C@H]1C[N+]2([O-])CC[C@@H]1C[C@H]2[C@H](O)c1cc(-c2ccccc2)nc2ccc(OC)cc12 [TCMDC-141330] | 6.04
COc1ccc(-c2csc3nc(C)nc(Cl)c23)cc1OC [TCMDC-125523] | -37.7

Structure (SMILES) | % Inhibition [%]
COc1cccc(NC(=O)NC2CCN(CCCCCNC(=O)/C=C/c3ccc(Cl)c(Cl)c3)CC2)c1 [TCMDC-139388] | 31.25
COc1ccc(NC(=O)C2c3ccccc3C(=O)N(CC(C)C)C2c2cccs2)cc1OC (centres unmarked) [TCMDC-125289] | 95.75
CC(C)CNC(=O)c1cncc(-c2ccc(CN3CCC(N4CCCC4)CC3)cc2)c1 [TCMDC-134236] | 32.19
CN(CCCCCN1CCC(NC(=O)Nc2ccc(Oc3ccccc3)cc2)C1)C(=O)/C=C/c1ccc(Cl)c(Cl)c1 (centres unmarked) [TCMDC-139532] | -7.519
Cc1noc(C)c1-c1ccc2c(Nc3ccccc3N3CCOCC3)c(C(=O)NCc3ccccc3)cnc2c1.Cl [TCMDC-136667] | -0.5011
O=C(Nc1ccc2ccccc2c1)N1CCC(NCc2cccc([N+](=O)[O-])c2)CC1 [TCMDC-141278] | 22.21
Cc1ccc(Nc2nccc(Nc3ccc4c(C)[nH]nc4c3)n2)cc1F [TCMDC-138542] | -63.2
CC1CCN(CC[C@H]2CCCN2S(=O)(=O)c2cccc(NC(=O)c3ccc(-c4ccc(Cl)cc4)o3)c2)CC1 [TCMDC-141078] | -28.73
COc1ccc(-c2cccc(NC(=O)c3ccc(Cl)cc3)c2)cc1CN1CCCN(C)CC1 [TCMDC-132602] | -35
CS(=O)(=O)Cc1ccc(Nc2nccc(-c3c(-c4cccc(C(=O)Nc5c(F)cccc5F)c4)nn4ccccc34)n2)cc1 [TCMDC-135742] | -95.17
Cc1cccc(Nc2nc(N[C@@H]3CCCNC3)nc3cc[nH]c(=O)c23)c1 [TCMDC-134835] | -44.23
COc1ccc2nccc([C@@H](O)CN3CCC(NCc4ccc5nsnc5c4)CC3)c2c1 [TCMDC-140928] | 4.203
Cc1ccc(CCNCC(O)c2cccc(C(F)(F)F)c2)cc1 (stereo not drawn) [TCMDC-131447] | 15.63
CCN1C(=O)N(CCC(C)C)C2(CCN(Cc3ccc(OC)cc3O)CC2)C1=O [TCMDC-124587] | 63.13
COc1cc(C=C(C2=NC(=O)CS2)c2nc3cccnc3n2C)ccc1O [TCMDC-135917] | -7.7
COc1ccc(NC(=O)Nc2ccc(Nc3nc(C)cc(N4CCCC4)n3)cc2)cc1 [TCMDC-124958] | 27.34
COc1ccc(NC(=O)Nc2ccc(-c3ccc(-c4nc5ccccc5[nH]4)cc3)cc2)cc1 [TCMDC-133248] | -24.62
CCN1CCN(c2cc(C)c3cc(NC(=O)c4ccc(N(CC)CC)cc4)ccc3n2)CC1 [TCMDC-125574] | 18.21
CCOC(=O)N(C)/N=C/[C@H](CCc1ccccc1)NC(=O)[C@H](CC(C)C)NC(=O)c1cc2cccc(OC)c2o1 [TCMDC-136018] | 75
O=C(/C=C/c1ccc(Cl)c(Cl)c1)N1CCC(CN2CCC(Cc3c[nH]c4ccccc34)CC2)CC1 [TCMDC-140143] | -20.89
c1ccc(-n2cncn2)cc1 [TCMDC-124291] | 2.88
COc1ccc(CNCc2cccc(-c3ccc(-c4nc5cccc(C)c5[nH]4)s3)c2)cc1.O=C(O)C(F)(F)F [TCMDC-132722] | 2.559

Structure (SMILES) | % Inhibition [%]
O=C(CC1SC(N2N=C(c3cccs3)CC2c2ccccc2)=NC1=O)Nc1ccccc1F (stereo not drawn) [TCMDC-124761] | 0.7985
COc1ccc(Cl)cc1N1CCN(CCCNC(=O)c2ccc(-c3nc4c(C)cccc4[nH]3)s2)CC1 [TCMDC-140050] | -10.33
COc1coc(C(=O)NC2CCN(CC3(c4ccc(Cl)cc4)CCC3)CC2)c1OC [TCMDC-124835] | 70.44
Cc1ccc(-n2nc(-c3ccccc3)c3cc(C(=O)NCCN)sc32)cc1 [TCMDC-124776] | 110.1
O=C(c1cccc(-c2cccc(-c3nc4cc(C(F)(F)F)ccc4[nH]3)c2)c1)N1CCCCC1CN1CCC(O)C1 (stereo not drawn) [TCMDC-132346] | -18.68
COC(=O)C(C)NCC(=O)c1ccccc1 (centres unmarked) [TCMDC-131767] | 45.43
CCCC1N=C(N)N=C(N)N1c1ccc(C)c(C)c1 (stereo not drawn) [TCMDC-131301] | 2.054
COc1ccccc1C(=O)N1CCN(Cc2cccs2)CC1 [TCMDC-139297] | 0.2209
COc1cc(C)nc2ccc(NC(=O)Nc3ccc4nc(C)cc(OC)c4c3)cc12 [TCMDC-139138] | 8.428
CN(C)CCOc1ccc(NC(=O)NC(C)(C)c2nc(-c3ccc(Cl)c(O)c3)c(-c3ccncc3)[nH]2)cc1 [TCMDC-140744] | -34.41
CN1CCC(NCc2cccc(-c3ccc(S(=O)(=O)NCCN4CCCC4)c(F)c3)c2)CC1 [TCMDC-132222] | 88.17
COc1cc(F)c2ncc(F)c([C@@H](O)CN3CCC(NCc4cc5c(cn4)OCCO5)CC3)c2c1 [TCMDC-135378] | -21.41
CC(C)[C@H](NCC(=O)c1ccccc1)C(=O)O [TCMDC-131333] | 52.78
Cc1cccc2c(CON3C(N)=NC(N)=NC3(C)C)cccc12 [TCMDC-131325] | 30.52
Nc1c(Cl)cc(C(O)CNCCCCCOCCc2ccc3occc3c2)cc1Cl (stereo not drawn) [TCMDC-132085] | 27.47
O=C(NCCN1CCCC1)c1ccc(-c2cccc(-c3nc4ccc(F)cc4[nH]3)c2)cc1 [TCMDC-132321] | -17.02
CN1CCCN(Cc2cccc(-c3cccc(NC(=O)c4ccc(Cl)cc4)c3)c2)CC1 [TCMDC-132653] | 14.2
O=C(Nc1ccc(Cl)cc1F)NC1CCN(CCCCCNC(=O)C2CC2c2ccc(Cl)c(Cl)c2)CC1 (stereo not drawn) [TCMDC-136258] | 66.19
NC(=O)c1cccc(Nc2nccc(Nc3ccc(Oc4cccc(Cl)c4)c(Cl)c3)n2)c1 [TCMDC-138593] | -22.97
Cc1ccc(-c2nc(N3CCN(C(=O)c4ccco4)CC3)c3ccc(Cl)cc3n2)cc1 [TCMDC-124781] | 24.46
Cc1cccc(CC2CC(=O)N(c3ccc([N+](=O)[O-])cc3)C2=O)c1 (stereo not drawn) [TCMDC-125732] | -3.627
